Records with an inconclusive call do not appear. A call without a number means that no potency is given here. The source made the active and inactive calls. Calls come from the whole dose curve; as a rule, active = well fitted inhibition curve with a large enough effect; inconclusive = small, poorly fitted or top-dose-only effect; inactive = no such curve, though single readings can be large or run the other way.

The assay has as its system Zika virus NS2B-NS3 protease (linked construct). The experiment in a line: Primary screen NINDS Rhodamine qHTS for Zika virus inhibitors (AID 1347160). Note: nearly all actives have a fitted effect of over 55% in size. Particulars: purified NS2B-NS3 protease, Rhodamine110 substrate fluorescence; series mostly up to 33.1 µM. Summed up: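 Purified NS2B-NS3 protease with the NS2B hydrophilic domain joined by a flexible linker (25 nM) in 10 mM Tris-HCl pH 8.0, 0.01% Tween 20, preincubated 15 min at RT with compound; Rhodamine110 peptide substrate 1.5 µM; fluorescence change over 15 min; 4-parameter Hill fit.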
Turning to `CC(C)/C=C1/NC(=O)C(C(C)C)n2c1nc1c(O)cccc1c2=O` (stereo not drawn), the Potency result is “inactive”. As to `COC1OC(O)C2(CCC3(O2)C(C)CC2OC(=O)C4(C)CCCC3(C)C24)C1O` (stereo not drawn), the Potency entry is “inactive”. For `CSCC1OC(n2cnc3c(N)ncnc32)C(O)C1O` (stereo not drawn), the Potency result was “inactive”.

Take `OC[C@@]1(O)CO[C@H](OC[C@H]2O[C@@H](OC(CCCCc3ccc(O)cc3)CCc3ccc(O)cc3)[C@H](O)[C@@H](O)[C@@H]2O)[C@@H]1O` (stereo partly drawn): the Potency result was “inactive”. `CC1(C)CC[C@]2(C(=O)O[C@@H]3O[C@H](CO[C@@H]4O[C@H](CO)[C@@H](O)[C@H](O)[C@H]4O)[C@@H](O)[C@H](O[C@@H]4O[C@H](CO)[C@@H](O)[C@H](O)[C@H]4O)[C@H]3O)[C@H](O)C[C@]3(C)C(=CCC4[C@@]5(C)CC[C@H](O[C@@H]6OC[C@@H](O)[C@H](O)[C@H]6O)[C@@](C)(C(=O)O)C5CC[C@]43C)[C@@H]2C1` (stereo partly drawn): the Potency result was “inactive”. Turning to `C[C@@H]1O[C@@H](O[C@H]2[C@H](OC(=O)[C@]34CCC(C)(C)C[C@H]3C3=CCC5[C@@]6(C)CC[C@H](O[C@@H]7O[C@H](CO[C@@H]8OC[C@H](O)[C@H](O)[C@H]8O)[C@@H](O)[C@H](O)[C@H]7O)C(C)(C)C6CC[C@@]5(C)[C@]3(C)C[C@H]4O)OC[C@@H](O)[C@@H]2O)[C@H](O)[C@H](O[C@@H]2OC[C@](O)(CO)[C@H]2O)[C@H]1O[C@@H]1OC[C@H](O)[C@H](O[C@@H]2OC[C@@H](O)[C@H](O)[C@H]2O)[C@H]1O` (stereo partly drawn), the outcome is “inactive [at 10.7 µM]”. In the case of `COc1ccc(CCc2nc3cc(-c4c(C)noc4C)ccc3n2C[C@H](C)N2CCOCC2)cc1Cl`, the Potency result is “inactive”. Take `COc1ccccc1N1CCN(CCCCNC(=O)c2ccc(-c3cscn3)cc2)CC1`: the Potency result was “inactive”. Still for that read-out and setting: the value for `COc1ccc(-n2[nH]c3c(cnc4ccccc43)c2=O)cc1` was “inactive”. As for `COC(=O)C(CC1(O)c2ccccc2N2C(=O)C(C)(C)N(O)C21)n1cnc2ccccc2c1=O` (stereo not drawn), the Potency result is “inactive”. The same measure, in the same setting: with `C[C@@H]1O[C@@H](O[C@H]2[C@H](Oc3cc(O)c(C(=O)CCc4ccc(O)cc4)c(O)c3)O[C@H](CO)[C@@H](O)[C@@H]2O)[C@H](O)[C@H](O)[C@H]1O` the entry was “inactive”; with `C/C=C(\C)C(=O)OCC1OC(OCC2OC(OC3(CO)OC(CO)C(O)C3O)C(O)C(O)C2O)C(O)C(O)C1O` (stereo not drawn), “inactive”; with `COC(=O)C1=CO[C@@H](O[C@@H]2O[C@H](CO)[C@@H](O)[C@H](O)[C@H]2O)[C@@H]2[C@@H](C(=O)O)CC[C@H]12`, “inactive”. On the same count and under the same terms, with `C=C(C)C1CCC2(C(=O)OC3OC(COC4OC(CO)C(O)C(O)C4O)C(OC4OC(C)C(O)C(O)C4O)C(O)C3O)CCC3(C(=O)O)C(CCC4C5(C)CCC(=O)C(C)(C)C5CCC43C)C12` (stereo not drawn) the entry was “inactive”; with `COC(=O)C[C@@H]1C(C(=O)O)=CO[C@@H](O[C@@H]2O[C@H](CO)[C@@H](O)[C@H](O)[C@H]2O)/C1=C\COC(=O)/C=C/c1ccc(O)c(OC)c1`, “inactive”; with `COC(=O)C1=COC(O[C@@H]2O[C@H](CO)[C@@H](O)[C@H](O)[C@H]2O)C2C(C)C(=O)CC12` (stereo partly drawn), “inactive”.

Consider `COC(=O)C1=COC(OC2OC(CO)C(O)C(O)C2O)C2C(C)C(OC(C)=O)C(OC(=O)c3ccccc3)C12` (stereo not drawn), for which the Potency entry was “inactive”. Still for that read-out and setting: the value for `CC(C)(O)C1OC1C1=CC(=O)C2(C)OC2C1O` (stereo not drawn) was “inactive”. The same measure, in the same setting: the value for `OCC1OC(Oc2cc(O)cc(/C=C/c3ccc(OC4OC(CO)C(O)C(O)C4O)cc3O)c2)C(O)C(O)C1O` (stereo not drawn) was “inactive”; that for `Cc1ccc(-c2c(-c3nn(C)c4ncnc(N5CC[C@H](N6CCCCC6)C5)c34)cnn2C)cc1` was “inactive”.

Take `COc1cc(C)c(C(=O)O[C@@H]2[C@H](O)[C@@H](CO)O[C@H]2n2ccc(=O)[nH]c2=O)c(OC)c1`: the Potency entry was “inactive”. As to `CC(=O)O[C@@H]1[C@H](O[C@@H]2OC[C@](O)(CO)[C@H]2O)[C@@H](O[C@@H]2O[C@@H](C)[C@H](O)[C@@H](O[C@@H]3O[C@H](CO)[C@@H](O)[C@H](O)[C@H]3O)[C@H]2O)[C@H](OC(=O)[C@]23CCC(C)(C)C[C@H]2C2=CCC4[C@@]5(C)C[C@H](O)[C@H](O[C@@H]6O[C@H](C(=O)O)[C@@H](O)[C@H](O)[C@H]6O)[C@@](C)(C(=O)O)C5CC[C@@]4(C)[C@]2(C)CC3)O[C@@H]1C` (stereo partly drawn), the Potency result was “inactive”. The same measure, in the same setting: the value for `C=C[C@]1(C)C[C@@H](OC(=O)CSC2C[C@H]3CC[C@@H](C2)N3C)[C@]2(C)[C@H](C)CC[C@]3(CCC(=O)[C@H]32)[C@@H](C)[C@@H]1O` (stereo partly drawn) was “inactive”; that for `COC(=O)c1c(CC=C(C)C)c(OC2OC(CO)C(O)C(O)C2O)c2ccccc2c1OC1OC(CO)C(O)C(O)C1O` (stereo not drawn) was “inactive”; that for `CC(=O)O[C@H]1C[C@@H](O)C(C)(C)C2C[C@@H](OC(C)=O)[C@@]3(C)C4=CCC(C(CO)CC(O)C5OC5(C)C)[C@]4(C)CCC3[C@]21C` (stereo partly drawn) was “inactive”. Still for that read-out and setting: the value for `COc1cc(CO)ccc1O[C@@H]1O[C@H](CO)[C@@H](O)[C@H](O)[C@H]1O` was “inactive”. On the same count and under the same terms, the value for `CCN(CCN(C)C)C(=O)CNCc1cc(C(N)=O)ccn1` was “inactive”. In the case of `CC1(C)CC2C(O)C3=C(CC(C)(O)C2C1)C(=O)OC3` (stereo not drawn), the Potency entry is “inactive”.

As to `C/C=C/C(=O)OC1/C=C/C(O)C(OC(C)=O)CCC(=O)OC1C` (stereo not drawn), the Potency entry was “inactive”. The same measure, in the same setting: the value for `C=C(C(=O)O)[C@@H]1CC[C@@]2(C)CCC[C@@](C)(O)[C@@H]2C1` was “inactive”; that for `CC(C)(C)NS(=O)(=O)c1ccc(-c2ccc3[nH]nc(N)c3c2)cc1` was “inactive”. Still for that read-out and setting: the value for `CCOC(=O)CSc1nc2c(sc3ccccc32)c(=O)n1CCCN1CCCC1` was “inactive”; that for `CC(=O)c1[nH]cc(CCC(=O)O)c1CC(=O)O` was “inactive”. Same read-out and setting: with `O=C(OCC1=CC(Cl)C(O)C(OC(=O)c2ccccc2)C1O)c1ccccc1` (stereo not drawn) the entry was “inactive”. With `N#CN1CCC[C@@H](n2nc(-c3ccc(Oc4ccc(F)cc4F)cc3)c(C(N)=O)c2N)C1`, the Potency entry is “inactive”. As to `CC1OC(O[C@H]2CC[C@@]3(C)C(CC[C@]4(C)C3CC=C3C5CC(C)(C)CC[C@]5(C(=O)OC5OC(CO)C(OC6OCC(OC7OCC(O)C(O)C7O)C(O)C6O)C(O)C5O)CC[C@]34C)C2(C)C)C(O)C(O)C1OC1OC(CO)C(O)C(OC2OC(CO)C(O)C(O)C2O)C1O` (stereo partly drawn), the outcome was “inactive [at 10.7 µM]”. Take `Nc1ncnc2c1C(=O)N(c1ccc(C3CCC(CC(=O)O)CC3)cc1)CCO2` (stereo not drawn): the Potency entry is “inactive”. Same read-out and setting: with `C=CC(C)(O)C1CC2C3(C)CCCC(C)(C)C3C(O)C(O)C2(C)O1` (stereo not drawn) the entry was “inactive”.

The record behind these values is PubChem BioAssay (NCATS).
